The results in this text go back to PubChem BioAssay AID1347434 (National Center for Advancing Translational Sciences (NCATS), 2020).

SMILES strings stand for the structures. In all, about 1,200 compounds went through this assay and about 30 (2%) were called active. Roughly 23% stayed inconclusive and do not appear here. The sample as a whole holds a higher share of actives than the screen did. Unmarked numbers belong to inactive results. The call rests on the fitted dose curve; in most records, active means well fitted inhibition curve with a large enough effect; inconclusive means small, poorly fitted or top-dose-only effect; inactive means flat fitted curve, though single readings scatter.
On the % scale 0 is the no-effect control and ±100 the full control effect; potency means the concentration at half of the fitted maximal effect.

The target of the assay is Single-stranded DNA cytosine deaminase (Homo sapiens) (UniProt Q9GZX7). Description: Confirmatory qHTS assay for inhibitors of Activation Induced Cytidine Deaminase (AID): AID signals. Conditions: recombinant AID, FRET deamination/UDG coupled fluorescence, 4 h; series mostly up to 115 µM; activity, negative = inhibition: at the top concentration. In short, it runs like this: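 Read 1 (AID) was measured at 540 ex/590 em after a 30 min NaOH step. The reaction was AID (1 uM, 4/3x stock) with UDG, compound at final 7.32 nM - 114 uM for 10 min, then DJC20/DJC23 substrate for 4 hr at room temperature. A UDG read at 560/665 serves as counterscreen.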
Single-stranded DNA cytosine deaminase (Homo sapiens), sequence (Q9GZX7 whole entry, looked up): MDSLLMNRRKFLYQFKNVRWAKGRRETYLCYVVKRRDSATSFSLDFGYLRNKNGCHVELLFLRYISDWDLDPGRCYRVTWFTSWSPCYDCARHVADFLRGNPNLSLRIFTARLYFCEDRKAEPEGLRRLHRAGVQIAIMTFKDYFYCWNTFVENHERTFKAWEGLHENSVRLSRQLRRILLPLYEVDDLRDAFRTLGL
On the technique in general: Quantitative high-throughput screening tests each substance at several concentrations.
`Cc1ccc(Cl)cc1N1CCN(C(=O)c2ccc(C)c(-n3c(C)nc4cccnc43)c2)CC1`: the “activity, negative = inhibition” value was -6.99%.
On the same count and under the same terms, the same measure for `Cc1ccc(-c2nc(C(=O)N3CCN(c4ccccc4)CC3)c3n2CCCCC3)cc1`: -10.4%; for `Cc1ccc(Nc2c3c(nc4nc(-c5cccs5)nn24)CCCC3)cc1F`: -24.6%.
Still for that read-out and setting: the result for `CC(C)(C)c1ccc(C(=O)N2CCCC(c3nc4c(nnn4Cc4cccc(F)c4)c(=O)[nH]3)C2)cc1` (centres undefined) reads -4.66%; that for `COc1ccc(C)cc1NC(=O)c1c(C)oc2ncn(CC(C)C)c(=O)c12`, -3.76%.
With `CCN(CC)c1cc(C)c2cc(NC(=O)c3cccc(OC)c3)ccc2n1`, the “activity, negative = inhibition” value is -9.48%.
Take `CC(C)(C)c1ccc(S(=O)(=O)c2cnc(SCC(=O)Nc3ccc(F)c(Cl)c3)[nH]c2=O)cc1`: the Potency was 35.5 µM (active).
Turning to `CCCN(CCC)C(=O)Cn1c(=O)n(Cc2ccc(C(=O)NCCc3ccc(OC)c(OC)c3)cc2)c(=O)c2ccccc21`, the “activity, negative = inhibition” value is -3.63%.
On to `CCCCOc1ccc(C(=O)NCC(c2ccc(Cl)cc2)N2CCOCC2)cc1` (centres undefined), for which the “activity, negative = inhibition” value was -2.89%.
The same measure, in the same setting: the result for `C=CCc1ccccc1OCCSc1nc(-c2ccc(C(C)(C)C)cc2)nc2cc(=O)[nH]n12` reads -11.2%; that for `Cc1cccc(N2CCN(C(=O)C3CCCN(C(=O)c4cc5sccc5n4C)C3)CC2)c1C` (centres undefined), -19.6%; that for `COc1ccc(C(=O)NCC(c2cccnc2)N2CCc3ccccc32)cc1` (centres undefined), 1.56%.
Still for that read-out and setting: the same measure for `O=c1cc2nc(-c3cccs3)nc(SCCOc3ccc(Cl)cc3)n2[nH]1`: -10.7%.
The same measure, in the same setting: the result for `O=C(NCCc1ccc(Cl)cc1)c1ccc2c(c1)N(Cc1ccc(Cl)cc1)C(=O)CS2` reads -4.7%; that for `COc1ccc(CC(=O)Nc2sc3c(c2C(=O)Nc2cccc(Cl)c2)CCCCC3)cc1`, 2.52%.
Turning to `Cc1ccc(C)c(N2CCN(C(=O)c3ccc4c(c3)N(Cc3ccc(F)cc3)C(=O)c3ccccc3S4=O)CC2)c1` (centres undefined), the “activity, negative = inhibition” value was -0.614%.
The same measure, in the same setting: the same measure for `CCN1C(=O)c2ccccc2S(=O)c2ccc(C(=O)N3CCN(c4cccc(C)c4)C(C)C3)cc21` (centres undefined): -22.1%.
Take `CCOC(=O)c1ccc(-n2c(N)c(C(=O)OC)c3nc4ccccc4nc32)cc1`: the Potency was 25.1 µM (active).
In the case of `CC1CCCCN1C(=O)CSc1nc2ccccc2nc1Cc1ccccc1` (centres undefined), the “activity, negative = inhibition” value is -15.5%.
The same measure, in the same setting: the same measure for `Cc1cc2c(cc3c(SCc4ccc(Cl)cc4)nnc(C)n32)o1`: -7.73%; for `CCCCn1c(CNC(=O)C23CC4CC(CC(C4)C2)C3)nnc1SCC(=O)Nc1ccc(C)cc1`: -19.3%.
For `CC(=O)O[C@H]1C[C@@H]2CC[C@@H]3[C@H](CC[C@@]4(C)[C@H]3C[C@H]([N+]3(C)CCCCC3)[C@@H]4OC(C)=O)[C@@]2(C)C[C@@H]1[N+]1(C)CCCCC1`, the Potency was 17.8 µM (active).
With `COc1ccc(CN(Cc2ccco2)C(=O)COc2ccc(Cl)cc2C)cc1`, the “activity, negative = inhibition” value was -5.94%.
As to `CCOc1ccc(CNCc2c(C(=O)O)n(Cc3ccccc3F)c3cc(OC)ccc23)cc1`, the “activity, negative = inhibition” value was 1.08%.
Same read-out and setting: the same measure for `Cn1c(=O)c2c(-c3ccc(Br)cc3)n(CCc3ccccc3)cc2n(C)c1=O`: -16.2%.
Still for that read-out and setting: the result for `COc1cccc(-c2nc(CS(=O)CC(=O)N3CCN(c4cccc(C(F)(F)F)c4)CC3)c(C)o2)c1` (centres undefined) reads -23.9%.
Consider `Cc1ccc(-c2nc(NC(=O)CSc3cc(C)c4ccccc4n3)ns2)cc1`, for which the Potency is 28.2 µM (active).
In the case of `COC(=O)c1ccc(OCC2c3cc(OC)c(OC)cc3CCN2C(=O)c2cccc(C)c2)cc1` (centres undefined), the “activity, negative = inhibition” value is -7.23%.
Still for that read-out and setting: the same measure for `CCc1ccc(NC(=O)c2ccc3c(O)c(S(=O)(=O)c4ccccc4)c(=O)[nH]c3c2)cc1`: -17.9%; for `Cc1ccc(-n2cnc3cc(C(=O)NCCC4=CCCCC4)ccc32)c(C)c1`: -13.5%; for `CC1CCN(S(=O)(=O)c2ccc3c(c2)c(=O)c(C(=O)NC(C)c2ccccc2)cn3C)CC1` (centres undefined): -15%.
Same read-out and setting: the same measure for `CC(C)c1ccc(S(=O)(=O)c2cnc(SCC(=O)Nc3cccc(C(F)(F)F)c3)nc2N)cc1`: -5.26%.
Still for that read-out and setting: the same measure for `Cc1ccc(-c2ccc(=O)n(CC(=O)Nc3ccc(C)cc3Cl)n2)cc1`: -24.2%; for `CCc1nn(CCCC(=O)N2CCN(c3cc(Cl)ccc3C)CC2)c(=O)c2cc3occc3n12`: -25%.
Regarding `FC(F)(F)c1cccc(N2CCN(Cc3nnc(-c4ccc5c(c4)OCO5)o3)CC2)c1`, the “activity, negative = inhibition” value is -14.7%.
On the same count and under the same terms, the result for `CCCCN(CC)CCCNC(=O)c1cn(CC)c2ccc(S(=O)(=O)N3CCc4ccccc4C3)cc2c1=O` reads -21.8%.
Consider `Cc1nc2c(-c3ccccc3)c(C)nn2c(C)c1CCC(=O)N1CCN(c2ccccc2)CC1`, for which the “activity, negative = inhibition” value is -7.22%.
Take `O=C(c1noc2c1CCCCC2)N1CCN(c2ccc(Cl)cc2)CC1`: the “activity, negative = inhibition” value was -0.744%.
`Cc1ccc(C2CCN(C(=O)c3cnn(-c4cccc(Cl)c4)c3C3CCN(C(=O)OC(C)(C)C)CC3)C2)cc1` (centres undefined): the “activity, negative = inhibition” value was -1.75%.
The same measure, in the same setting: the same measure for `O=C(NCCc1nc2ccccc2n1Cc1ccc(Cl)cc1Cl)c1ccco1`: -6.08%; for `COc1ccc(OC)c(NC(=O)N2CC(C)Oc3ccc(C)cc32)c1` (centres undefined): -7.39%.
`CCOc1ccc(-c2nn(-c3ccccc3)cc2C2NC(=O)NC(C)=C2C(=O)OC(C)C)cc1` (centres undefined): the “activity, negative = inhibition” value is -5.41%.
The same measure, in the same setting: the same measure for `COc1ccc(C2C=C(c3ccccc3)Nc3nc(NS(=O)(=O)c4ccccc4)nn32)cc1` (centres undefined): -23.7%; for `Cc1ccc(C)c(N2CCN(C(=O)c3cc(S(=O)(=O)N4CCC(C)CC4)cn3C)CC2)c1`: -14.5%.
